Calls of active or inactive are those of the source. Unless noted, the rule behind the calls is not given here.

Assay [1] in a line: blood-stage malaria parasite viability loss – strain 3D7, DAPI fluorescence, 100 nL, primary screen (AID 1184).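 Note: parasites grown inside human red blood cells in medium with human serum.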 The following applies: P. falciparum 3D7 growth, 3 d, higher = more signal.
The target in assay [2] is Homeobox protein Hox-A13 (Mus musculus) (UniProt Q62424). In words: disruptors of Hoxa13 oligonucleotide interaction – biochemical, fluorescence polarization, labeled oligonucleotide, primary screen (AID 1185). The following applies: Hoxa13:DNA binding, 15 min, higher = more signal, called active from +8 up or from −8 down. (Polarisation of emitted light reports the rotation of a fluorescent probe.)

Assay [3] is described as follows: blockers of DNA damage checkpoint Chk1 activation – imaging, HeLa, hydroxyurea, phospho-Chk1 antibody, percent positive cells, primary screen (AID 1186). The following applies: hydroxyurea-induced phospho-Chk1 immunofluorescence imaging, higher = more signal.
The nature of assay [4]: blockers of DNA damage checkpoint Chk1 activation – imaging, HeLa, hydroxyurea, phospho-Chk1 nuclear intensity, primary screen (AID 1187). Note: test concentration not given here. Particulars: hydroxyurea-induced phospho-Chk1 immunofluorescence imaging, higher = more signal.

Sequence of Homeobox protein Hox-A13 (Mus musculus) (Q62424 whole entry, looked up): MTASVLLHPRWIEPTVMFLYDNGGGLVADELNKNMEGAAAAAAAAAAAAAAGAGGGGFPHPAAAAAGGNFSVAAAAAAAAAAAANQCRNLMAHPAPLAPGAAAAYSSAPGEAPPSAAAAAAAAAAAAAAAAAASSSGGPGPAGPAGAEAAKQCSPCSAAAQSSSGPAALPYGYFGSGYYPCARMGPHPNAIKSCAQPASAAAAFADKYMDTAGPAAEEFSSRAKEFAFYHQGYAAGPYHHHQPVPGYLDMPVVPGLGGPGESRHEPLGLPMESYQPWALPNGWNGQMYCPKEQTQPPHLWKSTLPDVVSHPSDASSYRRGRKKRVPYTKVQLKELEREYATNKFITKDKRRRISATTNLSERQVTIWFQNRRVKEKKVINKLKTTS

With `CCOC(=O)C[C@H]1[C@H](OC(=O)Cc2ccc3c(c2)OCO3)[C@@H](NC(=O)c2ccc3ccccc3c2)c2cc(OCCCO)ccc2N1C(=O)c1ccc2ccccc2n1`, the z-score in assay [1] is -1.29; in assay [2] it was -2.66 (inactive); in assay [3], -0.926 (inactive); in assay [4] it was -0.612 (inactive).
With `O=C1N(CCS(=O)(=O)c2ccccc2)Cc2ccccc2[C@@H]2OC(c3ccc(OCCCO)cc3)=N[C@]12Cc1ccccc1`, the z-score in assay [1] was -2.19; in assay [2], 2.39 (inactive); in assay [3], -0.354 (inactive); in assay [4], 0.111 (inactive).
The corresponding values for `COC(=O)C1=CC(c2ccc(CO)cc2)=CC(C2CC2)N(C)C=C1C(=O)OC` (centres undefined) are -0.591, -8.22 (active), -0.516 (inactive) and -0.732 (inactive).
In the case of `NC(=O)N1C(=O)C2C(C1=O)C1C=C(c3ccc(CO)cc3)C2C(C2CC2)N1Cc1cc2c(cc1Br)OCO2` (centres undefined), the z-score was -2.14 in assay [1], -3.21 (inactive) in assay [2], -0.136 (inactive) in assay [3] and -0.279 (inactive) in assay [4].
For the compound `O=C(O)[C@H]1C[C@H]2C(=O)N[C@@H](Cc3ccccc3)C(=O)N2[C@H]1c1ccc(O)cc1`, the z-score in assay [1] is -0.453; in assay [2], -2.68 (inactive); in assay [3], -0.119 (inactive); in assay [4], -0.18 (inactive).
Taken in the same sequence, the figures for `C=C(C1=CCN(S(=O)(=O)c2ccc(C)cc2)C1)[C@@H](OC(C)=O)[C@@H]1CCCN1S(=O)(=O)c1ccccc1[N+](=O)[O-]` were -2.68, -3.62 (inactive), -0.353 (inactive) and 0.0039 (inactive).
The corresponding values for `COCCOC(=O)N1C(=O)[C@@]2(c3cc(C#CC4(O)CCCCCC4)ccc31)[C@H](c1ccc(O)cc1)N1[C@H](c3ccccc3)[C@H](c3ccccc3)OC(=O)[C@H]1[C@@H]2C(N)=O` are -0.5, -2.38 (inactive), 0.178 (inactive) and 0.0653 (inactive).
Regarding `COc1ccc([Si](C)(C)[C@H]2[C@H](CC(=O)N(CCO)Cc3ccccc3)O[C@@]3(C(=O)N(Cc4ccc(N5CCC5=O)cc4)c4ccccc43)[C@@H]2C)cc1`, the z-score was -1.24 in assay [1], -0.622 (inactive) in assay [2], -0.632 (inactive) in assay [3] and -0.0543 (inactive) in assay [4].
Taken in the same sequence, the figures for `COc1ccc([Si](C)(C)[C@@H]2[C@@H](CCn3cc([C@H](O)c4ccccc4)nn3)O[C@]3(C(=O)N(C)c4c(Br)cc(C)cc43)[C@H]2C)cc1` were -1.22, -3.19 (inactive), -0.973 (inactive) and -0.208 (inactive).
The corresponding values for `CCCNC(=O)[C@@]1(Sc2ccc(C)cc2)CC(=O)N(Cc2cc(C(F)(F)F)cc(C(F)(F)F)c2)[C@@H]1c1ccc(CO)cc1I` are -0.975, -2.86 (inactive), -0.661 (inactive) and -0.6 (inactive).
The corresponding values for `C=CC[C@@H](OC(=O)Nc1ccc(SC)cc1)c1ccc(OCCO)cc1` are 0.246, -5.9 (inactive), -0.0622 (inactive) and 0.593 (inactive).

These data come from PubChem BioAssay.
